Measurements taken from PubChem BioAssay (Tox21).
Inconclusive results are not listed. Calls of active or inactive are those of the source. Unless noted, calls come from the whole dose curve; as a rule, active = well fitted curve in the direction sought with a large enough effect in the repeat runs; inconclusive = weak or mixed curves; inactive = no such curve, though single readings can be large; an effect the other way counts as inactive or inconclusive.

Legend:
[1] = A CellTox Green Cytotoxicity Assay to monitor cytotoxicity in HepG2 cells - 8 hour (AID 1224890); note: nearly all actives have a fitted effect of over 45% in size
How it was run: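 Nonlytic assay: viable cells exclude the dye, so fluorescence scales with cell death. HepG2 at 600 cells/well, compounds added after 5 h, signal read across 40 h.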

[2] = qHTS assay to identify small molecule antagonists of the estrogen receptor alpha (ER-alpha) signaling pathway using the BG1 cell line in the presence of 0.1 nM 17-beta-estradiol - cell viability counter screen (AID 1259241); note: nearly all actives have a fitted effect of over 40% in size
How it was run: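 Estradiol-stimulated (0.1 nM) VM7Luc4E2 cells exposed to compounds 22 hr; viability measured by fluorescence of cleaved CellTiter-Fluor substrate after 30 min.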

[3] = qHTS assay to identify small molecule antagonists of the androgen receptor (AR) signaling pathway using the MDA cell line in the presence of 0.5 nM R1881 - cell viability counter screen (AID 1259242); note: nearly all actives have a fitted effect of over 45% in size
How it was run: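 R1881 at 0.5 nM final stimulated MDA-kb2 cells during 16 hr compound treatment at 37C. Cytotoxicity read: CellTiter-Fluor fluorescence after 30 min.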

[4] = target: Estrogen receptor (Homo sapiens) (UniProt P03372); assay: qHTS assay to identify small molecule antagonists of the estrogen receptor alpha (ER-alpha) signaling pathway using the BG1 cell line in the presence of 0.1 nM 17-beta-estradiol (AID 1259244); note: nearly all actives have a fitted effect of over 50% in size
How it was run: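 VM7Luc4E2; 4xERE-luciferase; 0.1 nM E2 final; 22 h co-incubation, 37C; ONE-Glo luminescence after 30 min at room temperature.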

[5] = qHTS assay to identify small molecule phospholipidosis (PLD) inducers (AID 1259344; active = well fitted curve in the direction sought with a large enough effect; an effect the other way counts as inactive or inconclusive)
How it was run: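 Fluorescent phospholipid staining (LipidTOX Red) measured by automated microscopy in fixed HepG2 cells after 24 h treatment; nuclei counterstained with Hoechst 33342; amiodarone as reference inducer.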

[6] = qHTS assay to identify small molecule HDAC inhibitors (AID 1259364);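 note: wild-type HCT-116 cells with endogenous class I/II HDAC activity; top concentration of the series differs between compounds; nearly all actives have a fitted effect of over 45% in size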
How it was run: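 Relative class I and II HDAC activity is taken from the luminogenic signal in HCT-116 cells, with compound exposure 2 hr and reagent development 30 min at room temperature.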

[7] = qHTS assay to identify small molecule HDAC inhibitors - cell viability counter screen (AID 1259365); note: series mostly up to about 92 µM; nearly all actives have a fitted effect of over 50% in size
How it was run: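 After overnight seeding at 1,500 cells per well, wild-type HCT-116 cultures took up compounds in DMSO for 2hr at 37 C. Viable cell content came from luminescence with CellTiter-Glo.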

[8] = qHTS assay to identify small molecule agonists of the sonic hedgehog signaling (Shh) pathway - cell viability counter screen (AID 1259366); note: nearly all actives have a fitted effect of over 50% in size
How it was run: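 Same-well cytotoxicity read. Gli1-Luc reporter 3T3 cells; compounds 24hr, 37C/5% CO2; CellTiter-Fluor fluorescence.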

[9] = qHTS assay to identify small molecule antagonists of the sonic hedgehog signaling (Shh) pathway - cell viability counter screen (AID 1259367); note: nearly all actives have a fitted effect of over 55% in size
How it was run: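 Using CellTiter-Fluor, viability of Gli1-Luc reporter 3T3 cells is read by fluorescence in the wells used for the Shh luciferase assay. Treatment lasts 23 hr with conditioned medium, then reagent 1 hr at 37C.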

[10] = qHTS assay to identify small molecule agonists of the sonic hedgehog signaling (Shh) pathway (AID 1259368; calls by dose curve;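 note: NIH/3T3-derived 3T3Gli1-Luc cells carrying a stable Gli1-driven firefly luciferase reporter; series mostly up to about 92 µM; nearly all actives have a fitted effect of over 15% in size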)
How it was run: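 Mouse fibroblast (NIH/3T3) reporter cells with stably integrated Gli1-Luc were treated 24 hr with compound; firefly luciferase luminescence served as the read-out.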

[11] = qHTS assay to identify small molecule antagonists of the sonic hedgehog signaling (Shh) pathway (AID 1259369; calls by dose curve; note: nearly all actives have a fitted effect of over 45% in size)
How it was run: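 Conditioned medium drives Shh signalling in 3T3Gli1-Luc cells; compounds in DMSO co-applied, 24hr at 37 C, then luciferase luminescence.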

[12] = target: Estrogen receptor beta (Homo sapiens) (UniProt Q92731); assay: qHTS assay to identify small molecule agonists of the estrogen receptor beta (ER-beta) signaling pathway (AID 1259377; active = well fitted activation curve with a large enough effect in the signal ratio in the repeat runs, not every such curve was filed as active; the % refers to the signal ratio)
How it was run: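 Read-out: beta-lactamase FRET fluorescence. Cell line: ER-beta-UAS-bla HEK293T in 2% charcoal-stripped FBS. Exposure: 16 hr at 37C. Substrate step: 2 h at room temperature.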

[13] = target: Estrogen receptor beta (Homo sapiens) (UniProt Q92731); assay: qHTS assay to identify small molecule antagonists of the estrogen receptor beta (ER-beta) signaling pathway (AID 1259378; active = well fitted inhibition curve with a large enough effect in the signal ratio in the repeat runs, not every such curve was filed as active; the % refers to the signal ratio)
How it was run: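 Antagonist mode: compounds added to beta-lactamase reporter HEK293T ER-beta-UAS cells stimulated with E2 (1nM final), 16 hr at 37C. LiveBLAzer B/G FRET substrate, 2 hours room temperature, fluorescence read-out.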

[14] = qHTS assay to identify small molecule agonists of the androgen receptor (AR) signaling pathway in the presence of an antagonist - cell viability counter screen (AID 1259379);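 note: MDA-kb2 human breast cancer cells carrying an MMTV luciferase reporter; series mostly up to about 92 µM; nearly all actives have a fitted effect of over 25% in size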
How it was run: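 A CellTiter-Fluor read-out measured viability of MDA-kb2 reporter cells (MMTV promoter with AR and GR response elements). Treatment: nilutamide 3.0uM final with compounds at 15 concentrations, 16 hr, 37C, 0% CO2.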

[15] = qHTS assay to identify small molecule agonists of the estrogen receptor beta (ER-beta) signaling pathway - cell viability counter screen (AID 1259380); note: nearly all actives have a fitted effect of over 30% in size
How it was run: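 Cells used were ER-beta-UAS-bla HEK293T in medium with 2% charcoal-stripped FBS. They were treated for 16 hr at 37C. Viability came from CellTiter-Glo luminescence.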

[16] = qHTS assay to identify small molecule antagonists of the estrogen receptor beta (ER-beta) signaling pathway - cell viability counter screen (AID 1259382); note: series mostly up to about 92 µM; nearly all actives have a fitted effect of over 55% in size
How it was run: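 Agonist-stimulated (1nM E2) ER-beta-UAS-bla HEK293T cells are incubated with library compounds for 16 hr at 37C. Cell viability is then assessed in the reporter-assay wells by adding CellTiter-Glo and reading luminescence after 30 min.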

[17] = target: Estrogen receptor (Homo sapiens) (UniProt P03372); assay: qHTS assay to identify small molecule agonists of the estrogen receptor alpha (ER-alpha) signaling pathway in the presence of an antagonist (AID 1259383; calls by dose curve; note: top concentration of the series differs between compounds; nearly all actives have a fitted effect of over 15% in size)
How it was run: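 Using VM7Luc4E2 cells seeded 24hr before treatment, antagonist ICI-182,780 (10.0nM final) was added, followed by compounds at 15 concentrations. Plates incubated 22hr; ONE-Glo luminescence quantified reporter activity.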

[18] = qHTS assay to identify small molecule agonists or antagonists of the thyroid stimulating hormone receptor (TSHR) signaling pathway - wild type cell line counter screen (AID 1259384; calls by dose curve)
How it was run: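 Counter screen in untransfected Hek293: compounds (15-point titration, triplicate) plus phosphodiesterase inhibitor Ro20-1724 added after 18 h plating; 30 min RT. Intracellular cAMP via competitive d2/cryptate immunoassay, 1 h incubation.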

[19] = target: Thyrotropin receptor (Homo sapiens) (UniProt P16473); assay: qHTS assay to identify small molecule antagonists of the thyroid stimulating hormone receptor (TSHR) signaling pathway (AID 1259385; calls by dose curve; note: nearly all actives have a fitted effect of over 20% in size)
How it was run: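 Antagonist mode: compound-treated TSHR-expressing HEK293 cells were stimulated with 1.5 ng/mL TSH (final) in presence of Ro20-1724 for 30 min at RT. HTRF cAMP detection after 1 h; each compound tested at 15 concentrations, triplicate.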

Measured: Potency

Sequence of Thyrotropin receptor (Homo sapiens) (P16473 whole entry, looked up): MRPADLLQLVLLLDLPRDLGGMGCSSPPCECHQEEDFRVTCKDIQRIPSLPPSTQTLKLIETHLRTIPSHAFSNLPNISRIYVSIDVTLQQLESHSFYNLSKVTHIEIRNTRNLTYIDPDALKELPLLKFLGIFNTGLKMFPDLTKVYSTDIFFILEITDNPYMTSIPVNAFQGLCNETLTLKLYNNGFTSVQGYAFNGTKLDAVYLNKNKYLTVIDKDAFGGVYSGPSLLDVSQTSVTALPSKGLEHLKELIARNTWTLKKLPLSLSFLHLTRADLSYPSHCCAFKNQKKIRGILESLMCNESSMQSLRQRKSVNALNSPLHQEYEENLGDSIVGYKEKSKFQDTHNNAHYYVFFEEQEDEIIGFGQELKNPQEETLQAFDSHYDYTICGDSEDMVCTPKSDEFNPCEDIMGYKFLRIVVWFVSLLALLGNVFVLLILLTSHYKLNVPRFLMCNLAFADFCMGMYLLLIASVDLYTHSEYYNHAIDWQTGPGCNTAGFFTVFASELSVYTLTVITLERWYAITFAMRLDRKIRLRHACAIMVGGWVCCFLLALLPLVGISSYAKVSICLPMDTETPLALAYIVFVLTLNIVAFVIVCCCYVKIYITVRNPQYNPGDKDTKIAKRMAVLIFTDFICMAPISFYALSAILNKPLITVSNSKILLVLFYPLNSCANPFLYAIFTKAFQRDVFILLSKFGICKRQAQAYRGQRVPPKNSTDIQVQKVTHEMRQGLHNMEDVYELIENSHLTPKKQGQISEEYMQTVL
Sequence of Estrogen receptor beta (Homo sapiens) (Q92731 whole entry, looked up): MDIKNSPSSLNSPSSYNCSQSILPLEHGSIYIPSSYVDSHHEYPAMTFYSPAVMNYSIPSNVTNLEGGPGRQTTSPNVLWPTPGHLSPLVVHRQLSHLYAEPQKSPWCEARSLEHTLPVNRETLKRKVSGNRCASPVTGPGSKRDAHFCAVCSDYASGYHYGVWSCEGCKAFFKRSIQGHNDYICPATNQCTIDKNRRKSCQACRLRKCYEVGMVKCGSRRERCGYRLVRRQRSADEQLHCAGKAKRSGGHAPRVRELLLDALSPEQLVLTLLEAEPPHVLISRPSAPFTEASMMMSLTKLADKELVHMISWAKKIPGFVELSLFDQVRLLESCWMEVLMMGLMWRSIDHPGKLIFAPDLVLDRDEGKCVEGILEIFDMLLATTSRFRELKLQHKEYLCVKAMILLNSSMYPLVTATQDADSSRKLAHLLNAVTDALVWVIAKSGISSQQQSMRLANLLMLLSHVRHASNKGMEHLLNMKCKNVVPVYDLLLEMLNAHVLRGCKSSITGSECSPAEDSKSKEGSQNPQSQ
Sequence of Estrogen receptor (Homo sapiens) (P03372 whole entry, looked up): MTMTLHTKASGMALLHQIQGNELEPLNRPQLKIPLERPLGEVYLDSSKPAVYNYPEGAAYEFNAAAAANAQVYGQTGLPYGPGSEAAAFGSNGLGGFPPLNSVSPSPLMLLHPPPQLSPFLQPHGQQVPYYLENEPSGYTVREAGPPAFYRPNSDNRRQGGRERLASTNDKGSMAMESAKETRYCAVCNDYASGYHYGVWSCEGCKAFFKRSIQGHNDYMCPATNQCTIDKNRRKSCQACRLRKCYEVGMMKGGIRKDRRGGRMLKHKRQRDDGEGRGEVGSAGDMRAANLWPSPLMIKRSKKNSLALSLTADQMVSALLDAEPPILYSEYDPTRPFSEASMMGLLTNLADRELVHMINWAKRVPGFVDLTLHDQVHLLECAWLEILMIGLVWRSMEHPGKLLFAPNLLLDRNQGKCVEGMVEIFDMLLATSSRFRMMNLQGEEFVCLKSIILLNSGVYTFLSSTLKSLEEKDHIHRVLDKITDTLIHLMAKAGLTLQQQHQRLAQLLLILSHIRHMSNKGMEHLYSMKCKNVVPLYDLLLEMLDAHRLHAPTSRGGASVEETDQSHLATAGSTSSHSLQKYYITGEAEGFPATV

Cc1ccc(S(=O)(=O)NC(=O)NN2CCCCCC2)cc1
inactive: all assays above

OC(Cn1cncn1)(Cn1cncn1)c1ccc(F)cc1F
inactive: all assays above

COc1ccc2[nH]cc(CCNC(C)=O)c2c1
not listed: [8]
inactive: all other assays above

Nc1ccc(C(=O)O)cc1
inactive: all assays above

CCCC(O)C(CC)CO (stereo not drawn)
not listed: [18] | [19]
inactive: all other assays above

Nc1ccn([C@H]2CC[C@@H](CO)O2)c(=O)n1
not listed: [8]
inactive: all other assays above

Cc1noc(NS(=O)(=O)c2ccc(N)cc2)c1C
not listed: [8]
inactive: all other assays above
